Data reported in PubChem BioAssay AID651599 (National Center for Advancing Translational Sciences (NCATS), 2012).
Inconclusive results are not listed. Active and inactive are the calls of the source. Calls follow the shape of the dose curve; as a rule, active = well fitted inhibition curve with a large enough effect; inconclusive = small, poorly fitted or top-dose-only effect; inactive = no such curve, though single readings can be large or run the other way.

What follows are molecules tested against Tumor susceptibility gene 101 protein (Homo sapiens) (UniProt Q99816) (assay: qHTS Assay for Iinhibitors of HIV-1 Budding by Blocking the Interaction of PTAP/TSG101: Hit Validation in TR assay). Settings: Tsg101 binding domain + Texas Red-labeled PTAP peptide, fluorescence polarization, 20 min; series mostly up to 57.5 µM.
Sequence of Tumor susceptibility gene 101 protein (Homo sapiens) (Q99816 whole entry, looked up, the tested form may be a part): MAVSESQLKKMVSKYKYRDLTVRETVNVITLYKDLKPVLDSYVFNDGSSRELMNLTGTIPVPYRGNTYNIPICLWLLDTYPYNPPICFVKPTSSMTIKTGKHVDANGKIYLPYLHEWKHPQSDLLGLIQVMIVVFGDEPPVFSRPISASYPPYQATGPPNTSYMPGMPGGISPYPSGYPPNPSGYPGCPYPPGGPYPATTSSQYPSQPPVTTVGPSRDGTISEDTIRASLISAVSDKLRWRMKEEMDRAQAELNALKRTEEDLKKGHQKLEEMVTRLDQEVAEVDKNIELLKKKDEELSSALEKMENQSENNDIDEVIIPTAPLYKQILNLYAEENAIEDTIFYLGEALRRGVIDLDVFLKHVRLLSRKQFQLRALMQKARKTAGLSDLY
In short: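 Fluorescence polarization: Tsg101 binding domain (10 uM final) with Texas Red-labelled PTAP peptide (50 nM final) in HEPES pH 7.5, 0.15 M NaCl, Tween 20, EDTA, TCEP; 20 min binding at room temperature after compound addition.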

Potency, inactive:
Cn1cc(/C=C2\SC(=S)N(NC(=O)c3cccc(Cl)c3)C2=O)c2ccccc21
CC(C)CCN1C(=O)c2cccc3c(N)ccc(c23)C1=O
O=S(=O)(Nc1nc2n(n1)C(c1ccccc1)C=C(c1ccc(Cl)cc1)N2)c1ccccc1 (stereo unspecified)
COc1ccc(-c2cc(C(F)(F)F)c3c(N)c(C(=O)NCCSC)sc3n2)cc1
COc1ccc(N=Nc2nc3cc(Br)c(Br)cc3n2C)c(OC)c1
O=C1CCNc2ccc(-c3ccccc3)cc21
Cn1cc(/C=C2\SC(=S)N(NC(=O)c3ccccc3Cl)C2=O)c2ccccc21
CN1CCc2c(sc3c2C(=O)NC(c2ccco2)N3)C1 (stereo unspecified)
CC(C)c1cc(=O)oc2c3c4c(cc12)CCCN4CCC3
O=C(NCc1ccc(F)cc1)c1cccc2c1C(=O)c1ccc(N3CCC(Cc4ccccc4)CC3)cc1S2(=O)=O
COc1ccccc1NC(=O)C(C)OC(=O)C1CC(=O)N(c2ccc3c(c2)OCCO3)C1 (stereo unspecified)
COc1cc(OC)c(-c2c3cc(O)c(=O)cc-3oc3cc(O)c(O)cc23)cc1OC
CCCCNC(=O)C(C#N)c1nc2ccccc2nc1N1CCN(Cc2ccc3c(c2)OCO3)CC1 (stereo unspecified)
COc1ccc(/C=c2\s/c(=C/C(=O)c3ccc(C)cc3)[nH]c2=O)c(OC)c1
O=C(NC1CCCCC1)c1cccc2c1C(=O)c1ccc(N3CCC(Cc4ccccc4)CC3)cc1S2(=O)=O
O=C(NCc1ccccc1Br)c1cccc2c1C(=O)c1ccc(N3CCC(Cc4ccccc4)CC3)cc1S2(=O)=O
